Structures are written as SMILES. A number with no mark means an inactive call. Records with an inconclusive call do not appear. Active and inactive are the calls of the source. Unless noted, the call rests on the fitted dose curve.

The nature of assay [1]: qHTS assay to identify small molecule antagonists of the sonic hedgehog signaling (Shh) pathway (AID 1259369). Further: nearly all actives have a fitted effect of over 45% in size. Further: potency means the concentration at half of the fitted maximal effect. Put shortly:
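Gli1 transcriptional reporter (firefly Luc) in NIH/3T3 background, conditioned-medium activated. 24hr exposure, luminescence endpoint.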

The target of assay [2] is Estrogen receptor beta (Homo sapiens) (UniProt Q92731). The assay can be described thus: qHTS assay to identify small molecule antagonists of the estrogen receptor beta (ER-beta) signaling pathway (AID 1259378; active means well fitted inhibition curve with a large enough effect in the signal ratio in the repeat runs, not every such curve was filed as active; the % refers to the signal ratio; further: potency means the concentration at half of the fitted maximal effect). The essentials:
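ER-beta-UAS-bla HEK293T (GripTite) cells in 2% charcoal-stripped FBS medium were preincubated 6 hr at 37C, dosed with compound, then stimulated with 1 nM E2 (final) for 16 hr; beta-lactamase reporter read by B/G FRET fluorescence after 2 hr substrate loading.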
(Quantitative high-throughput screening tests each substance at several concentrations.)

The nature of assay [3]: qHTS assay to identify small molecule agonists of the androgen receptor (AR) signaling pathway in the presence of an antagonist - cell viability counter screen (AID 1259379; active means well fitted curve in the direction sought with a large enough effect in the repeat runs; an effect the other way counts as inactive or inconclusive;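 further: MDA-kb2 human breast cancer cells carrying an MMTV luciferase reporter; series mostly up to about 92 µM; nearly all actives have a fitted effect of over 25% in size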). The essentials:
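Counter screen for cell viability run in parallel with the AR agonist-mode luciferase assay. MDA-kb2 cells were co-treated with nilutamide (3.0uM final) and compounds, then incubated 16 hr at 37C, and CellTiter-Fluor fluorescence was measured.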

The nature of assay [4]: qHTS assay to identify small molecule agonists of the estrogen receptor beta (ER-beta) signaling pathway - cell viability counter screen (AID 1259380; active means well fitted curve in the direction sought with a large enough effect in the repeat runs; an effect the other way counts as inactive or inconclusive; further: nearly all actives have a fitted effect of over 30% in size; further: potency means the concentration at half of the fitted maximal effect). The essentials: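 In this qHTS counter screen, HEK293T cells carrying an ER-beta/UAS beta-lactamase reporter, grown in 2% charcoal-stripped FBS, received compound for 16 hr; ATP-based CellTiter-Glo luminescence was then read after 30 min at room temperature.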

For assay [5], the target named is Estrogen receptor (Homo sapiens) (UniProt P03372). Put plainly: qHTS assay to identify small molecule agonists of the estrogen receptor alpha (ER-alpha) signaling pathway in the presence of an antagonist (AID 1259383). Further: top concentration of the series differs between compounds; nearly all actives have a fitted effect of over 15% in size. Put shortly:
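ER-alpha agonism measured under antagonist challenge: 10.0nM ICI-182,780 (final) plus compound, 15 concentrations, 22hr, VM7Luc4E2 ERE-luciferase cells. Read by luminescence.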

Assay [6] in a line: qHTS assay to identify small molecule agonists or antagonists of the thyroid stimulating hormone receptor (TSHR) signaling pathway - wild type cell line counter screen (AID 1259384). The essentials: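 Wild-type HEK293 cells were plated 18 h at 37 C/5% CO2, pin-dosed with compound plus Ro20-1724 medium, held 30 min at room temperature, then given cAMP-d2 and anti-cAMP-cryptate; fluorescence was read after 1 h. Fifteen concentrations, triplicate.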

Assay [7] has as its target Thyrotropin receptor (Homo sapiens) (UniProt P16473). Put plainly: qHTS assay to identify small molecule antagonists of the thyroid stimulating hormone receptor (TSHR) signaling pathway (AID 1259385). Further: nearly all actives have a fitted effect of over 20% in size. Further: potency means the concentration at half of the fitted maximal effect. The essentials:
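TSHR-HEK293 cells were plated and held 18 h at 37C/5% CO2, then given compound plus Ro20-1724 and stimulated with TSH at 1.5 ng/mL final. After 30 min at room temperature, cAMP was detected with cAMP-d2/anti-cAMP-cryptate (1 h) by fluorescence.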

A short description of assay [8]: qHTS assay to identify small molecule agonists of the estrogen receptor alpha (ER-alpha) signaling pathway in the presence of an antagonist - cell viability counter screen (AID 1259386; active means well fitted curve in the direction sought with a large enough effect in the repeat runs; an effect the other way counts as inactive or inconclusive;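 further: series mostly up to about 92 µM; cells exposed to compounds for 22 h at 37 °C before the viability read; nearly all actives have a fitted effect of over 30% in size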). Put shortly: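 Steps: 5-day stripped-FBS culture; seed and incubate 24hr; add ICI-182,780 (10.0nM final); pin 15-point compound titration; incubate 22hr at 37C; add CellTiter-Fluor at 21hr; read fluorescence.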

Assay [9] deals with Progesterone receptor (Homo sapiens) (UniProt P06401). The assay can be described thus: qHTS assay to identify small molecule antagonists of the progesterone receptor (PR) signaling pathway (AID 1346795; active means well fitted inhibition curve with a large enough effect in the signal ratio in the repeat runs, not every such curve was filed as active; the % refers to the signal ratio). Put shortly: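 Stimulus R5020 at 1 nM final; cells HEK293T PR-UAS-bla; medium with 2% charcoal-stripped FBS; compound exposure 16 hr at 37C, 5% CO2; detection by FRET beta-lactamase substrate, 2 hr, room temperature.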
Sequence of Progesterone receptor (Homo sapiens) (P06401 whole entry, looked up): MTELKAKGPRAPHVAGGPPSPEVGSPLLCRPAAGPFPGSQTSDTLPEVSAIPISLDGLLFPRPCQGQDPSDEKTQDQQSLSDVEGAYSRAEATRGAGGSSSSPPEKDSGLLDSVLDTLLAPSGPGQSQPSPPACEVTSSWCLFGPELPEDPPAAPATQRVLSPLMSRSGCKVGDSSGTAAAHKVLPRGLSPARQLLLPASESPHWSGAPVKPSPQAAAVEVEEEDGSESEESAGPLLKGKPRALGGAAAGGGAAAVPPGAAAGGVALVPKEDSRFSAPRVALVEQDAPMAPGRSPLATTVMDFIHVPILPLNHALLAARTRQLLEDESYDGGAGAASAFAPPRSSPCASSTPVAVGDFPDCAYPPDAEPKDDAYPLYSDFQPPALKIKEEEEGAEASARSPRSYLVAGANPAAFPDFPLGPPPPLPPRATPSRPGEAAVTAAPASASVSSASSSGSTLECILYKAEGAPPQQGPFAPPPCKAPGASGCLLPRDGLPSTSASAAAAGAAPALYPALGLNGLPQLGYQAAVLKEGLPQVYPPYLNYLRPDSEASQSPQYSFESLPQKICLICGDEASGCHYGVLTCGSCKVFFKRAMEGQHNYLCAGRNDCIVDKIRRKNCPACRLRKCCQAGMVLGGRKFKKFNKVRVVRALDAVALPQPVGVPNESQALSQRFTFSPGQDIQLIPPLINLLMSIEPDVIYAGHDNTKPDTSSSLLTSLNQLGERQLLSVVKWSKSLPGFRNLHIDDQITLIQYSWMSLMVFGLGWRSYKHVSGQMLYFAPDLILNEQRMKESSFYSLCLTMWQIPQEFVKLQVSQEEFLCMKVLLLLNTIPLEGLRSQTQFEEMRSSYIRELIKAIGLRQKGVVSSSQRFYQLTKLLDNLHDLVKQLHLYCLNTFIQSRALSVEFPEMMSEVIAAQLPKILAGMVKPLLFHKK

A short description of assay [10]: qHTS assay to identify small molecule antagonists of the progesterone receptor (PR) signaling pathway - cell viability counter screen (AID 1346798; active means well fitted curve in the direction sought with a large enough effect in the repeat runs; an effect the other way counts as inactive or inconclusive; further: nearly all actives have a fitted effect of over 50% in size; further: potency means the concentration at half of the fitted maximal effect). Put shortly:
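In the same plates used for the beta-lactamase readout, cell viability of compound- and R5020-treated PR-UAS-bla HEK293T cells (16 hr, 37C) was assessed by CellTiter-Glo luminescence.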

Assay [11] is described as follows: qHTS assay to identify small molecule agonists of the progesterone receptor (PR) signaling pathway - cell viability counter screen (AID 1346799). Further: nearly all actives have a fitted effect of over 45% in size. Further: potency means the concentration at half of the fitted maximal effect. Put shortly:
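Multiplexed viability read: CellTiter-Glo luminescence, 30 min RT, following LiveBLAzer FRET measurement on PR-UAS-bla HEK293T cells exposed to compounds 16 hr.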

A short description of assay [12]: qHTS assay to identify small molecule antagonists of the TGF-beta/Smad signaling pathway - cell viability counter screen (AID 1346824; active means well fitted curve in the direction sought with a large enough effect in the repeat runs; an effect the other way counts as inactive or inconclusive; further: nearly all actives have a fitted effect of over 50% in size). The essentials: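 SBE-bla HEK 293T cells were plated overnight at 37 C, then given compounds in DMSO plus TGF-beta1 (added as 0.25 ng/mL solution) for 5 hr. After the bla read, CellTiter-Glo was added to the same wells and luminescence read after 30 min at room temperature.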

Assay [13] is described as follows: qHTS assay to identify small molecule agonists of the TGF-beta/Smad signaling pathway - cell viability counter screen (AID 1346829; active means well fitted curve in the direction sought with a large enough effect in the repeat runs; an effect the other way counts as inactive or inconclusive; further: top concentration of the series differs between compounds; nearly all actives have a fitted effect of over 45% in size). The essentials:
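Tox21 qHTS format: SBE-bla HEK 293T cells treated with DMSO-dissolved compounds for 5 hr; CellTiter-Glo luminescence after 30 min at room temperature.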

Assay [14] can be described thus: qHTS assay to identify small molecule agonists of the TGF-beta/Smad signaling pathway (AID 1346859; active means well fitted activation curve with a large enough effect in the signal ratio in the repeat runs, not every such curve was filed as active; the % refers to the signal ratio; further: series mostly up to about 77 µM). Put shortly: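 Screening used HEK 293T SBE-bla cells at 4,000/well. Test agents: 5 hr, 37 C. Detection: FRET substrate, 2 hr RT, then excitation 405 nm with emissions at 460 and 530 nm.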
For assay [15], the target named is Thyrotropin-releasing hormone receptor (Homo sapiens) (UniProt P34981). The assay can be described thus: qHTS assay to identify small molecule antagonists of the thyrotropin-releasing hormone receptor (TRHR) signaling pathway (AID 1346877; active means well fitted inhibition curve with a large enough effect in the repeat runs, not every such curve was filed as active; further: series mostly up to about 51 µM). Put shortly: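 Human TRHR in HEK293 cells; inhibition of the intracellular calcium rise triggered by 1 nM TRH was followed by fluorescence over 3 min. Compounds were run at 15 concentrations, three replicates each.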
Sequence of Thyrotropin-releasing hormone receptor (Homo sapiens) (P34981 whole entry, looked up): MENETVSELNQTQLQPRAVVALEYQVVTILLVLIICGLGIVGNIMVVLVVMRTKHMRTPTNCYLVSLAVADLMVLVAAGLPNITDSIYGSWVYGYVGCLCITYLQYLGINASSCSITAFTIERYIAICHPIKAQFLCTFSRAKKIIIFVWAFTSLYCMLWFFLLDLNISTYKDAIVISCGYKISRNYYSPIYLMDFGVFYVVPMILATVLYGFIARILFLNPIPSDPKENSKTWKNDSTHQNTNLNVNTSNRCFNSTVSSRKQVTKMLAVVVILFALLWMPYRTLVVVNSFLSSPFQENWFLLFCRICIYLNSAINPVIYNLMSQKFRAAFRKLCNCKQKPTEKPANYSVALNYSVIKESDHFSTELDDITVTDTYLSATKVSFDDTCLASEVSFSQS

For assay [16] the target is unchanged. The assay can be described thus: qHTS assay to identify small molecule agonists of the thyrotropin-releasing hormone receptor (TRHR) signaling pathway (AID 1346891). Further: series mostly up to about 58 µM. The essentials:
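Readout was intracellular calcium fluorescence in TRHR-Hek293 cells. Cells were incubated 18 h, dye-loaded 2 h at 37 °C, and treated with compound in agonist mode.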

Assay [17] can be described thus: qHTS assay to identify small molecule antagonists of the estrogen receptor beta (ER-beta) signaling pathway - cell viability counter screen (AID 1259382; active means well fitted curve in the direction sought with a large enough effect in the repeat runs; an effect the other way counts as inactive or inconclusive; further: series mostly up to about 92 µM; nearly all actives have a fitted effect of over 55% in size). The essentials:
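HEK293T ER-beta-UAS-bla, 2% charcoal-stripped FBS; compounds + 1nM E2 16 hr 37C; CellTiter-Glo luminescence, 30 min RT.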

For assay [18], the target named is Progesterone receptor (Homo sapiens) (UniProt P06401). Put plainly: qHTS assay to identify small molecule agonists of the progesterone receptor (PR) signaling pathway (AID 1346784). Further: nearly all actives have a fitted effect of over 30% in size. The essentials: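 Reporter assay, GripTite PR-UAS-bla HEK 293T cells: 16 hr exposure to DMSO-dissolved compounds at 37C, 5% CO2, in steroid-depleted (2% charcoal-stripped FBS) medium; beta-lactamase measured by FRET fluorescence.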

The target in assay [19] is Androgen receptor (Homo sapiens) (UniProt P10275). The assay can be described thus: qHTS assay to identify small molecule agonists of the androgen receptor (AR) signaling pathway in the presence of an antagonist (AID 1259381). Further: nearly all actives have a fitted effect of over 15% in size. The essentials:
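AR antagonist background: nilutamide 3.0uM final. Cell line: MDA-kb2, MMTV-driven luciferase, responsive to both AR and GR. Exposure 16hr, 37C, no CO2; ONE-Glo luminescence.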

Sequence of Thyrotropin receptor (Homo sapiens) (P16473 whole entry, looked up): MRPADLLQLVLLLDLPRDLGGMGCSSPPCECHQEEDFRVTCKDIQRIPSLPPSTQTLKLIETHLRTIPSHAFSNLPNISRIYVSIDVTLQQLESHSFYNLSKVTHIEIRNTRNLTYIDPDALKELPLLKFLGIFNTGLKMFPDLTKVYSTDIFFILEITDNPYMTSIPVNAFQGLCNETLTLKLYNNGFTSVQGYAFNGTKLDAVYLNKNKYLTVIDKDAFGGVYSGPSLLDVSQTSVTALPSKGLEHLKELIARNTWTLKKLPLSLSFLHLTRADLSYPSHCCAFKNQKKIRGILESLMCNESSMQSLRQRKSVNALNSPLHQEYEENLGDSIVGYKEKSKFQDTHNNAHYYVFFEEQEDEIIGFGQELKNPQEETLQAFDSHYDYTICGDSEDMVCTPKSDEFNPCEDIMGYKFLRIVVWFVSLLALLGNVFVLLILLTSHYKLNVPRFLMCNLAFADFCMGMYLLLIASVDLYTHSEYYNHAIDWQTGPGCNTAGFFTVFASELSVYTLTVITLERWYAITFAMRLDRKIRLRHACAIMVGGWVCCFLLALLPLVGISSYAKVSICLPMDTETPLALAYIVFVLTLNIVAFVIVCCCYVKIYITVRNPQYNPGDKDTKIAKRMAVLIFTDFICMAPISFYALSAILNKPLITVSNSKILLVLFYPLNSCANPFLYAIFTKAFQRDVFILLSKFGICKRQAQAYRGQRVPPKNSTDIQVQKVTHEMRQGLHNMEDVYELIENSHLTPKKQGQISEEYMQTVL
Sequence of Estrogen receptor (Homo sapiens) (P03372 whole entry, looked up): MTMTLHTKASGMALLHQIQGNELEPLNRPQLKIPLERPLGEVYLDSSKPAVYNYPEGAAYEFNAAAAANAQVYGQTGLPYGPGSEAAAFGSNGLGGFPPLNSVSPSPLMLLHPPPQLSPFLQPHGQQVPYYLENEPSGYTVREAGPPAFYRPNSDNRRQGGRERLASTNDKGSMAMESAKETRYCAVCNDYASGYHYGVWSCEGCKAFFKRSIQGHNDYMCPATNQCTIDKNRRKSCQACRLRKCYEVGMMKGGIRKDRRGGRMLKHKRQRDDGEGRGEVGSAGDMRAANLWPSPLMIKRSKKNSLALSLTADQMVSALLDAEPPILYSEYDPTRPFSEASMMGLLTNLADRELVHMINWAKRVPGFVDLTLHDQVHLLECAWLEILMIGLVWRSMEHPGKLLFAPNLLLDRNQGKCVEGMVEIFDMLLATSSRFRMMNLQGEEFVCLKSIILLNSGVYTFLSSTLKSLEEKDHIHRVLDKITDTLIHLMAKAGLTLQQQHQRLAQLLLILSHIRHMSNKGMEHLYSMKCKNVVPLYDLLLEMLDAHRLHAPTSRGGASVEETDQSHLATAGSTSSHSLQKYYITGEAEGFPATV
Sequence of Estrogen receptor beta (Homo sapiens) (Q92731 whole entry, looked up): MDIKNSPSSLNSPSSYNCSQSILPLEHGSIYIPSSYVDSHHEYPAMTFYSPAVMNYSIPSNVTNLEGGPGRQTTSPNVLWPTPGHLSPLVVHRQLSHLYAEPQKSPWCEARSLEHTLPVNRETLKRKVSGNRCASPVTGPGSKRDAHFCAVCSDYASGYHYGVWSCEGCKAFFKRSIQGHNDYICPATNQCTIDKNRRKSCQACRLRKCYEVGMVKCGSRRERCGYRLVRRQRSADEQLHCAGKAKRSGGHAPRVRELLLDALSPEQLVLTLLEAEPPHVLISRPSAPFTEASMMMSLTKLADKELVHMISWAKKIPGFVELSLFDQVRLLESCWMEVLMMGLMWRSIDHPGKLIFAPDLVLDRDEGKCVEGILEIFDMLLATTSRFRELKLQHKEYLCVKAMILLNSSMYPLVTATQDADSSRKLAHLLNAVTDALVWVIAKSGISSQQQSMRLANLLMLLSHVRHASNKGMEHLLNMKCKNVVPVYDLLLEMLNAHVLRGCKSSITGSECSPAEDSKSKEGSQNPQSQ
Sequence of Androgen receptor (Homo sapiens) (P10275 whole entry, looked up): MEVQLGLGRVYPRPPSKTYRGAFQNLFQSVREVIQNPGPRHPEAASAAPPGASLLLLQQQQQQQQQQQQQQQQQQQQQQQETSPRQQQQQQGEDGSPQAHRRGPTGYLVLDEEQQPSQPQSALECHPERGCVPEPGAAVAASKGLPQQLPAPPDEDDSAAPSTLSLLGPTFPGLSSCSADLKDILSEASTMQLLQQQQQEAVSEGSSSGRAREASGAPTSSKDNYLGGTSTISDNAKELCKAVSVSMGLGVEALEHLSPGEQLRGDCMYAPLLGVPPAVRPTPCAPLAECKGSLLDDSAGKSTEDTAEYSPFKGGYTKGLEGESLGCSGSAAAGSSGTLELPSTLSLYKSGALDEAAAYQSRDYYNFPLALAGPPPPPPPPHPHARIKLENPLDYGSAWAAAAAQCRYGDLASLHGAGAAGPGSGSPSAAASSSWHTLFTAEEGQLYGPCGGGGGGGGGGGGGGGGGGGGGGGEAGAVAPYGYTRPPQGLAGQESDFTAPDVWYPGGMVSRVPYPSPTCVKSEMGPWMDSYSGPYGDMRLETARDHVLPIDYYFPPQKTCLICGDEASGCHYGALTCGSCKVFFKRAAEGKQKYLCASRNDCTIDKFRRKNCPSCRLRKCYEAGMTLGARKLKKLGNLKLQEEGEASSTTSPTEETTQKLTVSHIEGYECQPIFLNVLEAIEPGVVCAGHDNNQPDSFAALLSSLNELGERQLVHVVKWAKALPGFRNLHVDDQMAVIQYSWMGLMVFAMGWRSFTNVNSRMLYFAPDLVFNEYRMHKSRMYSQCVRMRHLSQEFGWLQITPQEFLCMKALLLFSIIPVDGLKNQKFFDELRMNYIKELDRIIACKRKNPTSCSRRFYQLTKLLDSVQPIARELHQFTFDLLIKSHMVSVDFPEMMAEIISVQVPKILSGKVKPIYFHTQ

For the molecule `CCCCCCCCCCCCCCCCCCOS(=O)(=O)O`, the Potency entry in [1], in assay [3], in assay [5], in assay [6], in assay [8] and in [9] was “inactive” each time. Besides, the Potency entry in assay [12], in assay [14] and in assay [16] was “inactive” throughout. Moreover, the Potency in assay [2] is 48.6 µM (active); in assay [4], 48.6 µM (active); in [7] it was 68.6 µM (active); in assay [10] it was 54.5 µM (active); in assay [11], 48.6 µM (active). Besides, the molecule was classed as inactive in assay [13] and in assay [15].
Regarding `CC1OC(=O)C(C)OC1=O` (configuration not stated), the Potency result in [1], in assay [2], in [3], in assay [17], in [5] and in assay [6] was “inactive” each time. Also, the Potency result in assay [7], in assay [8], in [11], in [12], in assay [14] and in [16] was “inactive” in each case. In addition, the molecule was classed as inactive in assay [13] and in assay [15].
For the molecule `CCC(C)(C)CC`, the Potency result in assay [1], in assay [2], in assay [3], in assay [4], in assay [17] and in assay [8] was “inactive” each time. Further, the Potency entry in [18], in [9], in assay [11], in [12] and in assay [14] was “inactive” each time. Further, the outcome in [13] was inactive.
As for `C1CCCNCCC1`, the Potency result in assay [1], in [2], in [3], in assay [4], in assay [6] and in assay [7] was “inactive” each time. Also, the Potency entry in [18], in assay [10], in [11] and in [12] was “inactive” in each case. Moreover, the result in [13] was inactive.
`O=S(c1cc(Cl)cc(Cl)c1O)c1cc(Cl)cc(Cl)c1O`: the Potency in assay [1] was 21.1 µM (active); in assay [4] it was 29.8 µM (active). Further, the Potency result in assay [3], in assay [19], in assay [5], in [6], in [7] and in assay [8] was “inactive” throughout. Also, the Potency entry in [18], in [11], in [12], in assay [14] and in assay [16] was “inactive” each time. In addition, the call in assay [13] and in assay [15] was inactive.
For the molecule `CCCCCCCCO[C@@H]1O[C@H](CO)[C@@H](O)[C@H](O)[C@H]1O`, the Potency entry in [1], in assay [2], in [3], in [4], in assay [17] and in assay [5] was “inactive” each time. In addition, the Potency entry in assay [7], in assay [8], in assay [18], in assay [9], in assay [10] and in assay [11] was “inactive” throughout. Also, the Potency result in assay [12], in assay [14] and in [16] was “inactive” in each case. Moreover, the call in [13] and in assay [15] was inactive.
Turning to `O=CC1CC=CCC1` (configuration not stated), the Potency result in [1], in [3], in assay [4], in [19], in assay [17] and in [5] was “inactive” in each case. For the same molecule, the Potency entry in [6], in [7], in assay [8], in [18], in [9] and in assay [10] was “inactive” in each case. The Potency result in [11], in assay [14] and in assay [16] was “inactive” each time. Further, the molecule was called inactive in assay [13] and in [15].

(Values after PubChem BioAssay (Tox21).)
